The structures appear in SMILES notation.

The results in this text go back to paper PMC5540273 (PLoS ONE, 2017).
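Also: KINOMEscan kinase panel screen.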

The test system of this assay is RIPK2. Particulars: concentration: 1 μM, replicates: in singlicate; n = 1.
For the compound `COc1ccc(Nc2nccc(NCCNC(=O)Nc3cc(C)ccc3C)n2)cc1` [GSK1379899], the “%Inh” value amounted to 0%.
On to `Cn1cnc2c(N)ncnc21` [SKF-97623], for which the “%Inh” value was 0%.
With `Fc1ccc(-c2nc[nH]c2-c2ccncc2)cc1` [SB-217360] the figure was 66%; with `CNc1nc(-c2ccc3c(N)n[nH]c3c2)cc(N2C[C@@H](C(=O)Nc3ccccc3)CC[C@H]2C)n1` [GSK2298859], 0%; with `Nc1ncnc2occ(-c3ccc4c(c3)CCN4C(=O)Cc3cc(F)ccc3F)c12` [GSK2645446], 0%.
With `COc1ccc2cc(-c3nc(-c4ccccc4C(C)C)[nH]c3-c3ccncc3)ccc2c1` [SB-660566] the figure was 21%; with `COc1cc2ncnc(Nc3cccc(Br)c3)c2cc1OC.Cl` [GI230329], 38%; with `CC(=O)c1cccc(NC(=O)NC2CCN(c3ccnc(Nc4ccc(F)cc4)n3)C2)c1` (stereo not shown) [GSK1379710], 24%.
With `Cc1c(Cn2c3ccccc3n3c(=O)cc(N4CCOCC4)nc23)cccc1C(F)(F)F` [GSK2306394] the figure was 0%; with `CCc1ccc(-c2ccc3c(c2)-c2n[nH]cc2S(=O)(=O)N3C)cc1`, 16%; with `COc1ccc(-c2coc3ccc(-c4nnc(C)o4)cc23)cc1`, 3%.
On to `COc1cccc(CNC(=O)NC2CCN(c3ccnc(Nc4ccc(F)cc4)n3)C2)c1` (stereo not shown) [GSK1379723], for which the “%Inh” value came to 7%.
Take `COC(=O)C(Cc1ccccc1)NC(=O)NC1CCN(c2ccnc(Nc3ccc(F)cc3)n2)C1` (stereo not shown) [GSK1379714]: the “%Inh” value is on record as 3%.
With `COc1ccc(Nc2nccc(N3CCC(NC(=O)C(C)c4ccc(Cl)cc4)C3)n2)cc1` (stereo not shown) [GSK1379735] the figure was 10%; with `Cc1ccccc1Cn1ccn2c(=O)cc(N3CCOCC3)nc12` [GSK2269905], 0%.
`NS(=O)(=O)c1cccc(N/C=C2\C(=O)Nc3ccc(S(=O)(=O)Cc4c(Cl)cccc4Cl)cc32)c1` [GSK398099]: the “%Inh” value was 12%.
With `O=c1cc(N2CCOCC2)nc2n(Cc3ccccc3F)ccn12` [GSK2297428] the figure was 2%; with `CC[C@@H]1CO[C@H](C(=O)Nc2ccccc2)CN1c1cc(-c2ccc3c(N)n[nH]c3c2)nc(NC)n1` [GSK2376236], 9%.
With `CNc1nc(-c2ccc3c(N)n[nH]c3c2)cc(N2C[C@@H](C(=O)NC3CCCCC3)OC[C@H]2C)n1` [GSK2375584] the figure was 1%.
With `O=c1cc(N2CCOCC2)nc2n(Cc3cccc(Cl)c3Cl)c3ccccc3n12` [GSK2299009] the figure was 32%; with `c1ccc(-c2ccnc3[nH]ccc23)cc1` [SB-693578], 18%; with `Cn1cncc1C(=O)NC1CCN(c2ccnc(Nc3ccc(F)cc3)n2)C1` (stereo not shown) [GSK1379717], 6%.
Turning to `COc1ccc(Nc2nccc(N3CCC(NC(=O)c4cc5ccccc5s4)C3)n2)cc1` (stereo not shown) [GSK1379738], the “%Inh” value was 0%.
Regarding `COc1ccc(CSc2nnc(-c3ccc4ncsc4c3)o2)cc1C(F)(F)F`, the “%Inh” value turned out to be 0%.
As for `COC(=O)C(NC(=O)NC1CCN(c2ccnc(Nc3ccc(F)cc3)n2)C1)c1ccccc1` (stereo not shown) [GSK1379712], the “%Inh” value is reported as 20%.
For `CS(=O)(=O)Cc1ccc(Nc2nccc(-c3c(-c4cccc(NC(=O)C5CCCCC5)c4)nn4ncccc34)n2)cc1` [GSK350559], the “%Inh” value is reported as 5%.
With `Cc1ccc(-c2nc(Nc3ccncc3)c3ccccc3n2)s1` [GSK189015] the figure was 10%; with `Cc1ccc(NC(=O)Nc2ccc(Cl)c(C(F)(F)F)c2)cc1-c1ccc(C(=O)Nc2ccncc2)cc1` [GSK1398470], 0%; with `CC(C)c1cc(-c2ccc3c(N)n[nH]c3c2)nc(N)n1` [GSK2250882], 0%.
For `Cc1nccc(-c2c(-c3ccc(F)cc3)ncn2CCCN2CCOCC2)n1.Cl` [SB-282975], the “%Inh” value is on record as 27%.
Regarding `FC(F)(F)c1ccccc1-c1cc(-c2c[nH]nc2-c2ccccn2)ccn1` [GW679396], the “%Inh” value stood at 20%.
With `Cc1ccc(NC(=O)Nc2ccccc2)cc1-c1ccc(C(=O)Nc2ccncc2)cc1` [GSK1398471], the “%Inh” value was found to be 12%.
With `Cn1cncc1-c1cc2c(Nc3ccc(OCc4ccccc4)cc3)ncnc2cn1` [GW281179] the figure was 92.1%; with `Nc1nccc(-c2c(-c3ccc(F)cc3)ncn2C2CCN(Cc3ccccc3)CC2)n1` [SB-219980], 76%.
With `Cc1c(Cn2c(C)c(C)n3c(=O)cc(N4CCOCC4)nc23)cccc1C(F)(F)F` [GSK2328680], the “%Inh” value came out at 11%.
For the compound `COc1ccc(Nc2nccc(-c3ccc(NC(=O)c4cc5cc(F)ccc5[nH]4)cc3)n2)cc1` [GSK1229496], the “%Inh” value stood at 4%.
With `Fc1ccc(-c2nc3n(c2-c2ccncc2)CCS3)cc1` [GI98581] the figure was 31%.
